# ± gives the standard deviation.
# Assays:
# Conditions in all cases: modulator concentration 10 µM
# [1] = system: RAW-Dual (murine macrophage reporter line); assay: NF-kB reporter (SEAP) activity fold change vs agonist alone; higher = enhanced NF-kB activity
# Summary of the method: (§1)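 Overnight stimulation with a PRR agonist followed pre-incubation for 1 hour at 37 °C with compound at 10 μM final. This was done in RAW-Dual murine macrophage reporter cells seeded at 50 000 per well in 384-well plates. NF-κB (SEAP, QUANTI-Blue absorbance at 620 nm) and IRF (Lucia luciferase, QUANTI-Luc luminescence) were read from the supernatant. Each reporter's fold change relative to the mean agonist-only control on the same plate was averaged over replicate plates.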
# [2] = system: RAW-Dual (murine macrophage reporter line); assay: IRF reporter (Lucia luciferase) activity fold change vs agonist alone; higher = enhanced IRF activity
# Summary of the method: as §1
# [3] = system: RAW-Dual (murine macrophage reporter line); assay: viability score (confluency relative to resting cells, overnight) (fraction); higher = more viable, active = viable (0.7 or more)
# Summary of the method: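 RAW-Dual macrophages in 384-well plates were incubated overnight with compound, final concentration 10 μM. Confluency images from IncuCyte were processed in IncuCyte software into two masks covering all imaged wells. The viability score is each well's confluency relative to resting cells, and a compound met the cutoff when both masks exceeded 70% of resting cells.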
# [4] = agonist: CpG ODN 1826 0.5 ug/mL
Compound,"NF-kB reporter [1, 4]",NF-kB reporter ([1]; agonist: LPS 0.1 ug/mL),NF-kB reporter ([1]; agonist: MPLA […]),IRF reporter ([2]; agonist: 3'3'-cGAMP 10 ug/mL),IRF reporter ([2]; agonist: LPS 0.1 ug/mL),IRF reporter ([2]; agonist: MPLA […]),viability score [3]
O=C(O)c1cc2nc(-c3ccc(Cl)c(Cl)c3)cc(C(F)(F)F)n2n1,0.958 ± 0.076,1.09 ± 0.06,0.973 ± 0.058,1.02 ± 0.031,1.66 ± 0.2,1.13 ± 0.11,1.01 (active)
CC(C)CN(C[C@@H](O)[C@H](Cc1ccccc1)NC(=O)O[C@H]1CCOC1)S(=O)(=O)c1ccc(N)cc1,1.51 ± 0.36,1.4 ± 0.43,1.63 ± 0.097,0.918 ± 0.028,1.29 ± 0.33,1.22 ± 0.14,0.998 (active)
CC(C)(C)C1(O)CC(C(F)(F)F)=NN1C(=O)c1cccc([N+](=O)[O-])c1 (configuration not stated),0.62 ± 0.091,1.08 ± 0.062,0.873 ± 0.052,1.01 ± 0.025,1.48 ± 0.27,1.01 ± 0.22,0.974 (active)
CSCCC(NC(=O)C(=Cc1ccccc1)NC(=O)c1ccco1)C(=O)O (configuration not stated),0.764 ± 0.066,0.842 ± 0.054,0.936 ± 0.081,1.05 ± 0.05,1.33 ± 0.081,1.49 ± 0.14,1 (active)
O=C(C=Cc1ccc2c(c1)OCO2)NCc1ccccn1,0.994 ± 0.16,1.08 ± 0.089,0.897 ± 0.069,0.933 ± 0.041,1.27 ± 0.27,1.28 ± 0.15,0.994 (active)
O=C(Nc1cc(C(F)(F)F)cc(C(F)(F)F)c1)c1ccc([N+](=O)[O-])cc1,0.977 ± 0.09,1.03 ± 0.14,1.02 ± 0.063,0.998 ± 0.03,1.42 ± 0.14,1.05 ± 0.075,1.01 (active)
O=C(O)c1ccc2c(c1)nc(Nc1cccc(Cl)c1)c1ccncc12,1.24 ± 0.19,1.35 ± 0.35,1.4 ± 0.34,0.993 ± 0.033,1.39 ± 0.32,0.832 ± 0.083,0.986 (active)
COc1ccc(Br)c(C(=O)N2CCOCC2CO)c1 (configuration not stated),0.922 ± 0.049,0.963 ± 0.095,1.03 ± 0.071,0.997 ± 0.098,1.36 ± 0.26,1.52 ± 0.51,0.951 (active)
CC(=O)Nc1c(-c2ccc3ccccc3c2)nc2ccccn12,1.37 ± 0.33,0.942 ± 0.079,1.07 ± 0.11,0.949 ± 0.032,1.14 ± 0.15,1.16 ± 0.14,0.995 (active)
C[C@@H]1COC(Nc2ccc3ncnc(Nc4ccc(OCc5nccs5)c(Cl)c4)c3c2)=N1,0.381 ± 0.07,0.881 ± 0.17,0.84 ± 0.065,0.186 ± 0.023,0.833 ± 0.2,1.27 ± 0.23,0.595 (inactive)
COC(=O)COc1ccc2oc(=O)cc(-c3cc4cccc(OC)c4o3)c2c1,0.858 ± 0.065,1.06 ± 0.12,1.05 ± 0.025,0.928 ± 0.052,0.872 ± 0.084,1.04 ± 0.086,0.992 (active)
CC(=Cc1ccccc1)CN1CC(C)OC(C)C1 (configuration not stated),0.788 ± 0.063,0.788 ± 0.05,1.04 ± 0.12,0.933 ± 0.044,1.28 ± 0.074,1.47 ± 0.17,0.956 (active)
O=C(COCc1ccccc1)NC1CCC(F)(F)CC1,0.891 ± 0.068,1.03 ± 0.14,0.777 ± 0.057,0.643 ± 0.036,1.1 ± 0.069,1.02 ± 0.36,1.01 (active)
COc1cccc(-c2nnc(NC(=O)C3CC3)o2)c1,1.21 ± 0.071,0.987 ± 0.096,0.999 ± 0.037,0.95 ± 0.055,1.04 ± 0.057,1.11 ± 0.12,1 (active)
O=C(c1ccc2ccccc2n1)N1CCc2ncncc2C1,1.08 ± 0.054,1.04 ± 0.083,0.862 ± 0.044,0.956 ± 0.063,1.09 ± 0.18,1.11 ± 0.27,1.01 (active)
Cc1ccc2nc(C)c(NC(=O)c3ccc4ccccc4n3)c(=O)n2c1,0.787 ± 0.25,1.03 ± 0.14,0.823 ± 0.091,0.793 ± 0.04,1.02 ± 0.061,1.1 ± 0.23,0.994 (active)
CCOC(=O)C1CCN(C(=O)c2ccc(C#CC(C)(C)O)cc2)CC1,0.747 ± 0.063,0.845 ± 0.041,1.1 ± 0.1,0.91 ± 0.048,1.34 ± 0.077,1.46 ± 0.12,1.01 (active)
Brc1ccc2ncnc(NCc3ccco3)c2c1,0.856 ± 0.14,1.98 ± 0.16,2.54 ± 0.3,0.373 ± 0.021,0.647 ± 0.12,0.7 ± 0.12,0.996 (active)
O=C(CSc1ccc(F)cc1)N1CCn2nc3c(c2C1)CCC3,1.39 ± 0.087,1.01 ± 0.1,1.05 ± 0.056,1.03 ± 0.11,1.03 ± 0.064,1.03 ± 0.12,1 (active)
Cc1ccc(-c2nc(O)nc3ccccc23)cc1,1.28 ± 0.37,1.11 ± 0.086,1.07 ± 0.086,0.786 ± 0.054,0.967 ± 0.14,0.966 ± 0.11,0.931 (active)
O=S(=O)(NCCOCc1ccccc1)c1ccccc1,1.13 ± 0.093,1.05 ± 0.076,1.04 ± 0.14,1.02 ± 0.068,1.19 ± 0.18,1.27 ± 0.21,0.966 (active)
CNS(=O)(=O)C[C@H]1CC[C@H](N(C)c2ncnc3[nH]ccc23)CC1.O=C(O)/C=C\C(=O)O,0.179 ± 0.044,0.0999 ± 0.005,0.414 ± 0.033,0.0771 ± 0.0033,0.269 ± 0.029,0.376 ± 0.056,0.997 (active)
COC(=O)CNC(c1ccccc1)c1cc(Br)ccc1NC(=O)c1ccccc1 (configuration not stated),1.06 ± 0.18,1.03 ± 0.12,1.33 ± 0.21,1.06 ± 0.035,1.16 ± 0.13,1.63 ± 0.19,1.01 (active)
COCCN1CCC(NC(=O)c2cnc3ccccc3n2)CC1,0.441 ± 0.024,1.02 ± 0.085,1.35 ± 0.072,0.951 ± 0.05,1.14 ± 0.25,1.2 ± 0.48,0.935 (active)
CC(=O)NC(CS)C(=O)O (configuration not stated),0.957 ± 0.074,0.934 ± 0.068,0.96 ± 0.09,0.946 ± 0.035,1.08 ± 0.18,1.08 ± 0.18,1.03 (active)
CN(C)CCCOc1nn(Cc2ccccc2)c2ccccc12.Cl,0.704 ± 0.032,0.913 ± 0.073,0.803 ± 0.045,0.892 ± 0.043,1.14 ± 0.27,1.22 ± 0.43,1 (active)

# From the supplement of paper PMC10646978
